Laboratory results from PubChem BioAssay (NCI).
This is part of a sample that, as a whole, favours compounds with a hit. Of some 83,000 tested, about 20% had one in any assay.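 Values shown are percent growth following 48 h exposure of cells in 96-well plates to a single concentration of compound; below 10 was considered active.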 A number with no mark means an inactive call. The source made the active and inactive calls.

These compounds were tested on RXF 393 renal (assay: NCI-60 one-dose screen, 48 h (100 = growth as untreated, 0 = no growth, -100 = all killed)). Conditions: 10 µM unless noted.

Row | Compound | growth
1 | CCN(CC)c1nc(SCC(=O)Nc2nc3ccc(C)cc3s2)nc(-c2ccccc2)c1C#N | 97.3%
2 | Cn1cc(-c2csc(-c3cccc(F)c3)n2)c2cccnc21 | -30.7% [100 µM] (active)
3 | CCN1CCN(c2cc(C)nc(NCc3cc(Nc4ccnc5cc(Cl)ccc45)ccc3F)n2)CC1 | 58.5%
4 | CSc1n(Cc2ccc3ccccc3c2)c(C)c[n+]1Cc1ccc2ccccc2c1 | -26.1% (active)
5 | NC(=N\N=C/c1cccc([N+](=O)[O-])c1)/C(N)=N\N=C/c1cccc([N+](=O)[O-])c1 | 72.9%
6 | COc1ccc(-c2csc(C3=C(O)CN(C(C)C)C3=N)n2)cc1OC | 83.6%
7 | COc1ccc(-c2ccc3c(c2)sc2nc(-c4ccc(F)cc4)cn23)cc1 | 98.8%
8 | Cc1ccc(S(=O)(=O)NCC[C@@H]2C[C@H]2c2cc3ccccc3s2)cc1 | 103%
9 | Cc1cccc(NC(=O)CSc2nc3ccccc3[nH]2)c1 | 99%
10 | C[n+]1cc2cc(C(N)=O)[nH]c3c(=N)c(Cl)c(N)c1c23 | 73.8%
11 | CCN(CC)CCCNc1ccc(Nc2ccc(OC)cc2)cc1 | 90.5%
12 | O=C1C=C[C@]2(C[C@@H](c3cccc(C(F)(F)F)c3)O[C@@H](c3cccc(C(F)(F)F)c3)O2)O1 | -0.258% (active)
13 | Cc1nc2c(c(N3CCCc4ccccc43)n1)CCC2 | 33%
14 | Cc1cc(Cl)nc(NCc2cc(Nc3ccnc4cc(Cl)ccc34)ccc2F)n1 | 61.2%
15 | COc1ccc(NC(=O)CSc2nnc(-c3cc(-c4ccc(S(N)(=O)=O)cc4)nc4ccccc34)n2-c2ccccc2)cc1 | 81.9%
16 | COc1ccc(-c2nc3ccc4[nH]ncc4c3c3c2CCCC3)cc1B(O)O | 6.38% (active)
17 | CC/C=C\C[C@H](O)C/C=C1/C(=O)C=C[C@@H]1C/C=C\CCCCO | 56.1%
18 | O=C(/C=C/c1c(Cl)nc2sccn12)c1nccs1 | 70.7%
19 | O=c1[nH]ccc2nc(N3CCC(O)CC3)nc(Nc3ccc(N4CCOCC4)cc3)c12 | 15.6%

Row | Compound | growth
20 | COc1ccc2c(c1)CCCN2c1c2ccccc2nc2ccccc12 | 27.1%
21 | COc1ccc(N=C(c2ccccc2)C2C(=O)c3ccccc3C2=O)cc1 | 72.1%
22 | Cc1c(O)cc(-c2cnc(N/N=C\c3ccc(Cl)cc3)s2)c(O)c1C | 81.3%
23 | NS(=O)(=O)c1ccc(-n2nc(C(=O)N/N=C\c3ccc(F)cc3)cc2-c2ccc(Cl)cc2)cc1 | 89.5%
24 | CCN1CCN(c2nc(C)cc(NCc3cc(Nc4ccnc5cc(Cl)ccc45)ccc3F)n2)CC1 | -10.8% (active)
25 | COc1ccc2[nH]c(O)c(/C=c3/cc4c(c(-c5ccc(F)c(OC)c5)n3)=Nc3ccccc3-4)c2c1 | -75.2% (active)
26 | CCCCCS(=O)(=O)Nc1ccc(C(=O)O)cc1 | 114%
27 | CN(C)CC1C(=O)O[C@H]2[C@H]1CC/C(COC(=O)c1cc3ccccc3[nH]1)=C\CC[C@@]1(C)O[C@@H]21 (some centres undefined) | -72.2% (active)
28 | N#CC1=C(c2ccc(Br)cc2)NC(SCC(=O)c2ccc(Br)cc2)NC1=O (centres undefined) | 108%
29 | O=c1c2c3c(sc2n2c(-c4cn(-c5ccccc5)nc4-c4ccc(Cl)cc4)nnc2n1Cc1ccccc1)CCCC3 | 94.5%
30 | COc1cc(/C=C/C(=O)c2cccc(-n3cc(-c4ccccc4)[nH]c3=O)c2)ccc1O | 20%
31 | CCCCCCCCCOc1c(OC)cc(C2CC(=O)Nc3c2c(C)nn3-c2nc3ccccc3[nH]2)cc1OC (centres undefined) | -83.4% (active)
32 | Cc1ccc2c(c1)Sc1c(ccc3ccccc13)N2 | 63.6%
33 | CC(C)(C)C(CCc1ccc(Cl)cc1)N1CCN(C2CCCCC2)CC1 (centres undefined) | 83.2%
34 | COc1ccc(C2=NN(C(=O)c3cc(OC)c(OC)c(OC)c3)C(c3ccc(Cl)cc3)C2)cc1OC (centres undefined) | 22.6%
35 | Cc1cc(NCc2cc(Nc3ccnc4cc(Cl)ccc34)ccc2F)nc(N2CCSCC2)n1 | -5.98% (active)
36 | N#Cc1c(-c2cccc(Cl)c2)cc(-c2cccc(F)c2)[nH]c1=O | 88.7%
37 | O=C(CSc1nnc(-c2ccc(NC(=O)c3cccnc3)cc2)o1)N[C@@H](Cc1ccc(O)cc1)C(=O)O | 109%

The compounds below were run on SF-268 CNS in the same assay as above. Conditions: 10 µM unless noted.

Row | Compound | growth
38 | CCN(CC)c1nc(SCC(=O)Nc2nc3ccc(C)cc3s2)nc(-c2ccccc2)c1C#N | 88.5%
39 | Cn1cc(-c2csc(-c3cccc(F)c3)n2)c2cccnc21 | -40.5% [100 µM] (active)
40 | CCN1CCN(c2cc(C)nc(NCc3cc(Nc4ccnc5cc(Cl)ccc45)ccc3F)n2)CC1 | 58%
41 | CSc1n(Cc2ccc3ccccc3c2)c(C)c[n+]1Cc1ccc2ccccc2c1 | -11.7% (active)
42 | NC(=N\N=C/c1cccc([N+](=O)[O-])c1)/C(N)=N\N=C/c1cccc([N+](=O)[O-])c1 | 65.9%
43 | COc1ccc(-c2csc(C3=C(O)CN(C(C)C)C3=N)n2)cc1OC | 117%
44 | COc1ccc(-c2ccc3c(c2)sc2nc(-c4ccc(F)cc4)cn23)cc1 | 110%
45 | Cc1ccc(S(=O)(=O)NCC[C@@H]2C[C@H]2c2cc3ccccc3s2)cc1 | 93.3%
46 | Cc1cccc(NC(=O)CSc2nc3ccccc3[nH]2)c1 | 95.2%
47 | C[n+]1cc2cc(C(N)=O)[nH]c3c(=N)c(Cl)c(N)c1c23 | 64.8%
48 | CCN(CC)CCCNc1ccc(Nc2ccc(OC)cc2)cc1 | 77.5%
49 | O=C1C=C[C@]2(C[C@@H](c3cccc(C(F)(F)F)c3)O[C@@H](c3cccc(C(F)(F)F)c3)O2)O1 | -27.1% (active)
50 | Cc1nc2c(c(N3CCCc4ccccc43)n1)CCC2 | 16.9%
51 | Cc1cc(Cl)nc(NCc2cc(Nc3ccnc4cc(Cl)ccc34)ccc2F)n1 | 58.2%
52 | COc1ccc(NC(=O)CSc2nnc(-c3cc(-c4ccc(S(N)(=O)=O)cc4)nc4ccccc34)n2-c2ccccc2)cc1 | 68.6%
53 | COc1ccc(-c2nc3ccc4[nH]ncc4c3c3c2CCCC3)cc1B(O)O | 56.3%
54 | CC/C=C\C[C@H](O)C/C=C1/C(=O)C=C[C@@H]1C/C=C\CCCCO | 78.3%
55 | O=C(/C=C/c1c(Cl)nc2sccn12)c1nccs1 | 84.8%
56 | O=c1[nH]ccc2nc(N3CCC(O)CC3)nc(Nc3ccc(N4CCOCC4)cc3)c12 | 61.9%

Row | Compound | growth
57 | COc1ccc2c(c1)CCCN2c1c2ccccc2nc2ccccc12 | 33.7%
58 | COc1ccc(N=C(c2ccccc2)C2C(=O)c3ccccc3C2=O)cc1 | 97.7%
59 | Cc1c(O)cc(-c2cnc(N/N=C\c3ccc(Cl)cc3)s2)c(O)c1C | 92.4%
60 | NS(=O)(=O)c1ccc(-n2nc(C(=O)N/N=C\c3ccc(F)cc3)cc2-c2ccc(Cl)cc2)cc1 | 88.3%
61 | CCN1CCN(c2nc(C)cc(NCc3cc(Nc4ccnc5cc(Cl)ccc45)ccc3F)n2)CC1 | 16.6%
62 | COc1ccc2[nH]c(O)c(/C=c3/cc4c(c(-c5ccc(F)c(OC)c5)n3)=Nc3ccccc3-4)c2c1 | 30.3%
63 | CCCCCS(=O)(=O)Nc1ccc(C(=O)O)cc1 | 101%
64 | CN(C)CC1C(=O)O[C@H]2[C@H]1CC/C(COC(=O)c1cc3ccccc3[nH]1)=C\CC[C@@]1(C)O[C@@H]21 (some centres undefined) | -59.7% (active)
65 | N#CC1=C(c2ccc(Br)cc2)NC(SCC(=O)c2ccc(Br)cc2)NC1=O (centres undefined) | 98.9%
66 | O=c1c2c3c(sc2n2c(-c4cn(-c5ccccc5)nc4-c4ccc(Cl)cc4)nnc2n1Cc1ccccc1)CCCC3 | 99.7%
67 | COc1cc(/C=C/C(=O)c2cccc(-n3cc(-c4ccccc4)[nH]c3=O)c2)ccc1O | 66.5%
68 | CCCCCCCCCOc1c(OC)cc(C2CC(=O)Nc3c2c(C)nn3-c2nc3ccccc3[nH]2)cc1OC (centres undefined) | -58.8% (active)
69 | Cc1ccc2c(c1)Sc1c(ccc3ccccc13)N2 | 59.5%
70 | CC(C)(C)C(CCc1ccc(Cl)cc1)N1CCN(C2CCCCC2)CC1 (centres undefined) | 43.8%
71 | COc1ccc(C2=NN(C(=O)c3cc(OC)c(OC)c(OC)c3)C(c3ccc(Cl)cc3)C2)cc1OC (centres undefined) | 37.6%
72 | Cc1cc(NCc2cc(Nc3ccnc4cc(Cl)ccc34)ccc2F)nc(N2CCSCC2)n1 | 38.8%
73 | N#Cc1c(-c2cccc(Cl)c2)cc(-c2cccc(F)c2)[nH]c1=O | 95.6%
74 | O=C(CSc1nnc(-c2ccc(NC(=O)c3cccnc3)cc2)o1)N[C@@H](Cc1ccc(O)cc1)C(=O)O | 107%
